Activity calls are given as the source filed them. How the source made its calls: active means hit-call score of the fitted dose curve at least 0.9, where 1 is the maximum; inactive means score below 0.9.

Conditions in all cases: mRNA level, 48 h; actives raise or lower the signal
Read-out in experiment [1]: Fatty acid synthase (Homo sapiens) (UniProt P49327)
Nature of the experiment: LTEA_HepaRG_FASN: Life Technologies and Expression Analysis (LTEA) Assay for Fatty Acid Synthase (FASN) using HepaRG (AID 2283448). The method, boiled down:
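Differentiated human HepaRG cells were exposed for 48 h in serum-free induction medium to eight half-log concentrations up to 100 uM in 0.5% DMSO, in duplicate. FASN mRNA was quantified by TaqMan qRT-PCR, normalized to ACTB/GAPDH/POLR2A, and fitted bidirectionally against DMSO.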

Read-out in experiment [2]: Cyclin D2 (CCND2), CCND2 (gene 894)
Kind of experiment: LTEA_HepaRG_CCND2: Life Technologies and Expression Analysis (LTEA) Assay for Cyclin D2 (CCND2) using HepaRG (AID 2283449).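 Further: CCND2 transcript measured by TaqMan qRT-PCR and normalised to three housekeeping genes.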 Put shortly:
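Chemicals in 0.5% DMSO, eight half-log concentrations from 100 uM top, were applied in duplicate for 48 h to human HepaRG cells in serum-free induction medium. CCND2 mRNA by TaqMan qRT-PCR, normalised to ACTB/GAPDH/POLR2A; bidirectional fit versus DMSO.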

Read-out in experiment [3]: Cyclin Dependent Kinase Inhibitor 1A (CDKN1A), CDKN1A (gene 1026)
Kind of experiment: LTEA_HepaRG_CDKN1A: Life Technologies and Expression Analysis (LTEA) Assay for Cyclin Dependent Kinase Inhibitor 1A (CDKN1A) using HepaRG (AID 2283450). The method, boiled down:
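Gain or loss of CDKN1A transcript is scored by bidirectional fitting against 0.5% DMSO vehicle. Human HepaRG cultures receive chemicals for 48 h across an 8-point series peaking at 100 uM; expression comes from qRT-PCR.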

Read-out in experiment [4]: Cyclin D1 (CCND1), CCND1 (gene 595)
Nature of the experiment: LTEA_HepaRG_CCND1: Life Technologies and Expression Analysis (LTEA) Assay for Cyclin D1 (CCND1) using HepaRG (AID 2283451).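 On AC50: TaqMan qRT-PCR transcript level normalised to ACTB GAPDH and POLR2A housekeeping genes.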 Put shortly:
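Expression change is measured by qRT-PCR in HepaRG cells after 48 h treatment across eight concentrations topping at 100 uM, with duplicate wells and DMSO (0.5%) serving as baseline for bidirectional fitting.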

Read-out in experiment [5]: catalase (CAT), CAT (gene 847)
Kind of experiment: LTEA_HepaRG_CAT: Life Technologies and Expression Analysis (LTEA) Assay for catalase (CAT) using HepaRG (AID 2283452). Put shortly:
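HepaRG cells in serum-free induction medium, 0.5% DMSO vehicle, exposed 48 h in duplicate over 8 half-log concentrations from 100 uM. CAT mRNA measured by qRT-PCR, normalized to ACTB, GAPDH, POLR2A; bidirectional fit versus DMSO.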

Read-out in experiment [6]: flavin-containing dimethylaniline monooxygenases 3 (FMO3), FMO3 (gene 2328)
Nature of the experiment: LTEA_HepaRG_FMO3: Life Technologies and Expression Analysis (LTEA) Assay for flavin-containing dimethylaniline monooxygenases 3 (FMO3) using HepaRG (AID 2283453). Put shortly: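 HepaRG, 48 h exposure, 8-pt half-log series from 100 uM, 0.5% DMSO vehicle, duplicates; FMO3 transcript by Fluidigm TaqMan qRT-PCR, housekeeping-normalized; gain/loss fit vs DMSO.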

Read-out in experiment [7]: Cytochrome P450 (CYP1A1), CYP1A1 (gene 1543)
Kind of experiment: LTEA_HepaRG_CYP1A1: Life Technologies and Expression Analysis (LTEA) Assay for Cytochrome P450 (CYP1A1) using HepaRG (AID 2283454). The method, boiled down: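 Using HepaRG cultures with 0.5% DMSO as vehicle, eight-concentration exposures (max 100 uM) lasted 48 h. Transcript levels were measured by TaqMan qRT-PCR and normalized to ACTB, GAPDH and POLR2A.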

Read-out in experiment [8]: CFLAR gene, CFLAR (gene 8837)
Kind of experiment: LTEA_HepaRG_CFLAR: Life Technologies and Expression Analysis (LTEA) Assay for CFLAR gene using HepaRG (AID 2283455). Put shortly: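 Differentiated HepaRG cells in serum-free induction medium were exposed 48 h in duplicate to eight half-log concentrations up to 100 uM in 0.5% DMSO; mRNA measured by TaqMan qRT-PCR, normalized to ACTB, GAPDH, POLR2A; bidirectional fitting versus DMSO.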

Read-out in experiment [9]: Forkhead box O1 (FOXO1), FOXO1 (gene 2308)
Kind of experiment: LTEA_HepaRG_FOXO1: Life Technologies and Expression Analysis (LTEA) Assay for Forkhead box O1 (FOXO1) using HepaRG (AID 2283456). The method, boiled down:
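Differentiated HepaRG cells, in serum-free induction medium with 0.5% DMSO, exposed 48 h in duplicate to 8-point half-log series from 100 uM. FOXO1 mRNA measured by TaqMan qRT-PCR, normalized to ACTB, GAPDH, POLR2A; bidirectional fit versus DMSO.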

Read-out in experiment [10]: growth arrest and DNA damage 45 (GADD45A), GADD45A (gene 1647)
Kind of experiment: LTEA_HepaRG_GADD45A: Life Technologies and Expression Analysis (LTEA) Assay for growth arrest and DNA damage 45 (GADD45A) using HepaRG (AID 2283458). Put shortly: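 Differentiated HepaRG cells were exposed in duplicate for 48 h in serum-free induction medium to 8-point half-log concentrations up to 100 uM in 0.5% DMSO. GADD45A mRNA was measured by TaqMan qRT-PCR, normalized to ACTB, GAPDH and POLR2A, with bidirectional fitting versus DMSO.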

Read-out in experiment [11]: Forkhead box O3 (FOXO3), FOXO3 (gene 2309)
Nature of the experiment: LTEA_HepaRG_FOXO3: Life Technologies and Expression Analysis (LTEA) Assay for Forkhead box O3 (FOXO3) using HepaRG (AID 2283459). The method, boiled down: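 Differentiated human HepaRG cells, 48 h post-plating, exposed in duplicate for 48 h in serum-free induction medium; 8-point half-log series from 100 uM in 0.5% DMSO. FOXO3 mRNA by TaqMan qRT-PCR, normalized to ACTB/GAPDH/POLR2A; bidirectional fit versus DMSO.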

Read-out in experiment [12]: ABC Transporter (ABCB1), ABCB1 (gene 5243)
Nature of the experiment: LTEA_HepaRG_ABCB1: Life Technologies and Expression Analysis (LTEA) Assay for ABC Transporter (ABCB1) using HepaRG (AID 2283460). Put shortly: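 HepaRG cells exposed in duplicate for 48 h in serum-free induction medium to eight half-log concentrations up to 100 uM in 0.5% DMSO. ABCB1 mRNA quantified by qRT-PCR, normalised to ACTB, GAPDH and POLR2A; fitted bidirectionally versus DMSO.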

Read-out in experiment [13]: growth arrest and DNA damage 45 (GADD45B), GADD45B (gene 4616)
Kind of experiment: LTEA_HepaRG_GADD45B: Life Technologies and Expression Analysis (LTEA) Assay for growth arrest and DNA damage 45 (GADD45B) using HepaRG (AID 2283461). Put shortly:
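Human HepaRG monolayers receive chemicals for 48 h at eight half-log concentrations, highest 100 uM, in 0.5% DMSO. Expression is measured by TaqMan qRT-PCR and normalized to ACTB, GAPDH and POLR2A.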

Read-out in experiment [14]: ABC Transporter (ABCC3), ABCC3 (gene 8714)
Nature of the experiment: LTEA_HepaRG_ABCC3: Life Technologies and Expression Analysis (LTEA) Assay for ABC Transporter (ABCC3) using HepaRG (AID 2283462). The method, boiled down:
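Transcriptional change of ABCC3 in HepaRG after 48 h treatment, determined by qRT-PCR normalized to endogenous controls. Concentrations spanned eight half-log steps to 100 uM in 0.5% DMSO.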

Read-out in experiment [15]: ABC Transporter (ABCB11), ABCB11 (gene 8647)
Nature of the experiment: LTEA_HepaRG_ABCB11: Life Technologies and Expression Analysis (LTEA) Assay for ABC Transporter (ABCB11) using HepaRG (AID 2283463). The method, boiled down: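 Differentiated human HepaRG cells in serum-free induction medium, dosed in duplicate for 48 h. Eight-point half-log series from 100 uM in 0.5% DMSO; ABCB11 mRNA by qRT-PCR, normalized to ACTB, GAPDH, POLR2A, fitted bidirectionally versus DMSO.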

Read-out in experiment [16]: Broad substrate specificity ATP-binding cassette transporter ABCG2 (Homo sapiens) (UniProt Q9UNQ0)
Nature of the experiment: LTEA_HepaRG_ABCG2: Life Technologies and Expression Analysis (LTEA) Assay for ABC Transporter (ABCG2) using HepaRG (AID 2283465). The method, boiled down:
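Differentiated HepaRG cells were exposed for 48 h in serum-free induction medium to 8 half-log concentrations, top 100 uM, in 0.5% DMSO. ABCG2 mRNA was measured by qRT-PCR, normalized to ACTB, GAPDH and POLR2A, with bidirectional fitting versus DMSO.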

Read-out in experiment [17]: ATP-citrate lyase (ACLY), ACLY (gene 47)
Nature of the experiment: LTEA_HepaRG_ACLY: Life Technologies and Expression Analysis (LTEA) Assay for ATP-citrate lyase (ACLY) using HepaRG (AID 2283466). Put shortly:
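Differentiated HepaRG cells exposed 48 h in serum-free induction medium to eight half-log concentrations up to 100 uM in 0.5% DMSO, duplicates. Transcript measured by Fluidigm TaqMan qRT-PCR, normalized to ACTB, GAPDH, POLR2A; bidirectional fit versus DMSO.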

Read-out in experiment [18]: Peroxisomal acyl-coenzyme A oxidase 1 (ACOX1) gene, ACOX1 (gene 51)
Nature of the experiment: LTEA_HepaRG_ACOX1: Life Technologies and Expression Analysis (LTEA) Assay for Peroxisomal acyl-coenzyme A oxidase 1 (ACOX1) gene using HepaRG (AID 2283467). Put shortly:
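HepaRG cells, plated 48 h then switched to serum-free induction medium, were exposed in duplicate for 48 h to 8-point half-log concentrations up to 100 uM in 0.5% DMSO. ACOX1 mRNA was measured by qRT-PCR, normalized to ACTB/GAPDH/POLR2A, and fitted bidirectionally versus DMSO.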

Fatty acid synthase (Homo sapiens), sequence (P49327 whole entry, looked up): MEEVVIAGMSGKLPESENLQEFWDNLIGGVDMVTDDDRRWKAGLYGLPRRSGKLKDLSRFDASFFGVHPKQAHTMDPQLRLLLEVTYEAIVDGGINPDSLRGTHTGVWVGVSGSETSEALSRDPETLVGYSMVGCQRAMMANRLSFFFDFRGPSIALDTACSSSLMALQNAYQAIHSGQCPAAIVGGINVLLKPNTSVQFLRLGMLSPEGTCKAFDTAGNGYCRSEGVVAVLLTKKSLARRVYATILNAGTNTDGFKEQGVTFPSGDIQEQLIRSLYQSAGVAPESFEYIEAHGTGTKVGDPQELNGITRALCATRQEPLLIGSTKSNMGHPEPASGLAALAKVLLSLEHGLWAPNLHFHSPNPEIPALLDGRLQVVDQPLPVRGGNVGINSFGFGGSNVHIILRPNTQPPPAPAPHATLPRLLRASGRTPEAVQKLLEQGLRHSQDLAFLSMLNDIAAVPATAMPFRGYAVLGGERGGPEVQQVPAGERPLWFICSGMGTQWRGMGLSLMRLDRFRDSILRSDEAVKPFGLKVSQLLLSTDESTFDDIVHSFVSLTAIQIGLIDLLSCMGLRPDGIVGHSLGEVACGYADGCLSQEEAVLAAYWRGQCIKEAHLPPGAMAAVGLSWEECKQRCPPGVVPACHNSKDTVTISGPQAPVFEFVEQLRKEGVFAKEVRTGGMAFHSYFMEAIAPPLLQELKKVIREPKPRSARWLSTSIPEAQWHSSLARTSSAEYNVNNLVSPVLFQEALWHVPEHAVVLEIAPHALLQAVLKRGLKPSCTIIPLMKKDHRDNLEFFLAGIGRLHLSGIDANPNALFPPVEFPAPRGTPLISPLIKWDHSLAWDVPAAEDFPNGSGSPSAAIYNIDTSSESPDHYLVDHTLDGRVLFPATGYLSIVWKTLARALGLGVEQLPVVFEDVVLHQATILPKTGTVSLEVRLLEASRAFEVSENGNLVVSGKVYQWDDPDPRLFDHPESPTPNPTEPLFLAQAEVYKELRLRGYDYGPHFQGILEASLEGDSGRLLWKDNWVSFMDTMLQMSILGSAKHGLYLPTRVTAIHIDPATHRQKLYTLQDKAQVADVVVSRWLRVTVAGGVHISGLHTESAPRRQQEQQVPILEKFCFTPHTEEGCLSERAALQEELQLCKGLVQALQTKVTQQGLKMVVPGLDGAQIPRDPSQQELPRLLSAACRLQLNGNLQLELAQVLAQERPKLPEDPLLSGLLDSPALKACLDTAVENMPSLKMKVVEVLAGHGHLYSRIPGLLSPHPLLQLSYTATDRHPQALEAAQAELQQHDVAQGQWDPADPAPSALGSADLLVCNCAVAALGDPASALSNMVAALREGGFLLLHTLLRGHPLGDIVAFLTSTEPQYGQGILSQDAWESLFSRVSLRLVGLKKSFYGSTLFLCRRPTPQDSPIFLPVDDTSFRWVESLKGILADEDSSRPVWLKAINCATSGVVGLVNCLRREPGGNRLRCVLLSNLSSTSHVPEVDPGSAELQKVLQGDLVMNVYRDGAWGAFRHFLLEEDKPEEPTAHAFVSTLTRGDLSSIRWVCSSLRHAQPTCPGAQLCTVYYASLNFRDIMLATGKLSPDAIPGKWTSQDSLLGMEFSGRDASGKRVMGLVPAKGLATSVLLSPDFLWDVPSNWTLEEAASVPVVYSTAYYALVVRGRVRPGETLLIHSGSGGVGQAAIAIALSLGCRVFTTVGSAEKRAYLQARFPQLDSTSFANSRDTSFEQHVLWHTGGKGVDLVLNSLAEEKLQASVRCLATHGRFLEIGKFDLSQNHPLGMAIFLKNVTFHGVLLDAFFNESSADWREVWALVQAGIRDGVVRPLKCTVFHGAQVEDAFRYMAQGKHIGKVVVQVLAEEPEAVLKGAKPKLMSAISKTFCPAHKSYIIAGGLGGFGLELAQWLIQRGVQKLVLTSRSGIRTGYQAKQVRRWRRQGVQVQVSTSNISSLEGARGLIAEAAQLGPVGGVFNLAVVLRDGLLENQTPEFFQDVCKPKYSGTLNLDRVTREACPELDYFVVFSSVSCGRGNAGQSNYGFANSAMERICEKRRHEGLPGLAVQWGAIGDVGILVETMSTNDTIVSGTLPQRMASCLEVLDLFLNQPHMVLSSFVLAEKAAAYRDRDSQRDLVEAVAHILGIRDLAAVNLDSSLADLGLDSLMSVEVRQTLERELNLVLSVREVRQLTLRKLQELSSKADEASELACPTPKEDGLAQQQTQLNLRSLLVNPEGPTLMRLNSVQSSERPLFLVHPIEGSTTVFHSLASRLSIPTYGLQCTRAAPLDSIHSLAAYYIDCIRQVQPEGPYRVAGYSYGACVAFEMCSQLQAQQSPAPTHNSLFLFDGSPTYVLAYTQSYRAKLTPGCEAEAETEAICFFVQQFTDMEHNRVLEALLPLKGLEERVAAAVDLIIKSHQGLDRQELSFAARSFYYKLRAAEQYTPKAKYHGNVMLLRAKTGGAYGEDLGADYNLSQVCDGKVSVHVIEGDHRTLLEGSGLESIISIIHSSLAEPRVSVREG
Broad substrate specificity ATP-binding cassette transporter ABCG2 (Homo sapiens), sequence (Q9UNQ0 whole entry, looked up): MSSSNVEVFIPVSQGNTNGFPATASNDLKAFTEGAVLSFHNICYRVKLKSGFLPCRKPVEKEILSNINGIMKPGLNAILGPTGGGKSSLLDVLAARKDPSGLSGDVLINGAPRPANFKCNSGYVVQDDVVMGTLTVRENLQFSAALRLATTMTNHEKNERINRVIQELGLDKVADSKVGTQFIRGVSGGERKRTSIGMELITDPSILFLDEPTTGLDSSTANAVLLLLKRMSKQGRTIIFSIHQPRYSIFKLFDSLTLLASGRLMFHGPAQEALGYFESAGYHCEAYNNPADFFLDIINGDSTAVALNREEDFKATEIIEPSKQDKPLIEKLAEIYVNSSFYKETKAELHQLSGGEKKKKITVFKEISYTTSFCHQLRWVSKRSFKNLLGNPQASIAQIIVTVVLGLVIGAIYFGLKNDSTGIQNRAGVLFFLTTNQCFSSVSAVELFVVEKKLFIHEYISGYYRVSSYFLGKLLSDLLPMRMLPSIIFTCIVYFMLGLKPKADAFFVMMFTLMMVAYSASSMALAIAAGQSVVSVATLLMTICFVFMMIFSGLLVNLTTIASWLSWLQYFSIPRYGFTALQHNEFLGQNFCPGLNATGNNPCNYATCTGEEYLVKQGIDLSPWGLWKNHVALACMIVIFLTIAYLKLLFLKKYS

`CCCCCCCCCC[N+](C)(C)CCCCCCCCCC`: the AC50 (usually the concentration at which the activity in the assay is half-maximal) was 42.7 µM (active) in [1]; 88.2 µM (active) in experiment [3]; 50 µM (active) in experiment [4]; 79.4 µM (active) in experiment [6]; 22.9 µM (active) in experiment [7]; 76.5 µM (active) in experiment [8]. In addition, the AC50 is 76.7 µM (active) in [11]; 78.8 µM (active) in [13]; 79.8 µM (active) in [14]; 15.8 µM (active) in experiment [15]; 72.8 µM (active) in experiment [16]; 76.4 µM (active) in [18]. Also, the call in experiment [2], in [5], in experiment [9], in experiment [10], in experiment [12] and in experiment [17] was inactive.

Turning to `O=S(=O)(O)C(F)(F)C(F)(F)C(F)(F)C(F)(F)F`, the result in [1], in experiment [2], in experiment [3], in experiment [4], in [5] and in experiment [6] was inactive. In addition, the call in experiment [7], in experiment [8], in experiment [9], in [10], in experiment [11] and in [12] was inactive. Further, the compound was classed as inactive in experiment [13], in experiment [14], in experiment [15], in experiment [16], in [17] and in experiment [18].

Take `Oc1c(Cl)c(Cl)c(Cl)c(Cl)c1Cl`: the AC50 in experiment [1] was 1.87 µM (active); in experiment [5], 2.73 µM (active); in experiment [6], 4.5 µM (active); in experiment [7], 7.23 µM (active); in experiment [8], 2.17 µM (active); in experiment [9], 6.85 µM (active). The AC50 in experiment [10] was 6 µM (active); in experiment [11], 1.64 µM (active); in [12] it was 2.1 µM (active); in [13], 15 µM (active); in experiment [14] it was 2.09 µM (active); in [15] it was 3.29 µM (active). In addition, the concentration at half-maximal activity (AC50) in [16] is 6.05 µM (active); in experiment [17] it was 1.61 µM (active); in experiment [18], 3.29 µM (active). Also, the outcome in experiment [2], in [3] and in experiment [4] was inactive.

(Values after PubChem BioAssay (EPA / NIEHS).)
